A number with no mark means an inactive call. The source made the active and inactive calls. Unless noted, no stated cut-off is given here; in the data, active means inhibition above about 30%; inactive means the rest.

Test [1] addresses Nuclear receptor coactivator 3 (Homo sapiens) (UniProt Q9Y6Q9). Description: NCOA3 GAL4-fusion reporter inhibition – cell-based, luminescence, quadruplicate, confirmation (AID 588792;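 active means mean inhibition over 43.08%, the solvent-only control mean plus 3 SD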;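 further: 0% = DMSO treated cells and 100% = gossypol at 36 µM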). Particulars: HEK293 GAL4-SRC3 luciferase reporter, at 3.6 µM, hits give high values.
The subject of test [2] is transactivating tegument protein VP16 (Human herpesvirus 1), Gal4-VP16 luciferase reporter. Nature of the test: repression of VP16-driven luciferase reporter – cell-based, luminescence, high throughput, counter-screen for SRC3 inhibitor project (AID 588794). As to conditions: mammalian cells, at 3.6 µM, hits give high values.
For test [3], the target named is Nuclear receptor coactivator 1 (Homo sapiens) (UniProt Q15788). Nature of the test: NCOA1 GAL4-fusion reporter inhibition – cell-based, luminescence, quadruplicate, confirmation (AID 588820;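 active means mean inhibition above 46.68%, the untreated control wells mean plus 3 SD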;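 further: 0% = DMSO wells and 100% = gossypol 36 µM treated wells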). As to conditions: HEK293 GAL4-SRC1 luciferase reporter, at 3.6 µM, hits give high values.
Nuclear receptor coactivator 1 (Homo sapiens), sequence (Q15788 whole entry, looked up, the tested form may be a part): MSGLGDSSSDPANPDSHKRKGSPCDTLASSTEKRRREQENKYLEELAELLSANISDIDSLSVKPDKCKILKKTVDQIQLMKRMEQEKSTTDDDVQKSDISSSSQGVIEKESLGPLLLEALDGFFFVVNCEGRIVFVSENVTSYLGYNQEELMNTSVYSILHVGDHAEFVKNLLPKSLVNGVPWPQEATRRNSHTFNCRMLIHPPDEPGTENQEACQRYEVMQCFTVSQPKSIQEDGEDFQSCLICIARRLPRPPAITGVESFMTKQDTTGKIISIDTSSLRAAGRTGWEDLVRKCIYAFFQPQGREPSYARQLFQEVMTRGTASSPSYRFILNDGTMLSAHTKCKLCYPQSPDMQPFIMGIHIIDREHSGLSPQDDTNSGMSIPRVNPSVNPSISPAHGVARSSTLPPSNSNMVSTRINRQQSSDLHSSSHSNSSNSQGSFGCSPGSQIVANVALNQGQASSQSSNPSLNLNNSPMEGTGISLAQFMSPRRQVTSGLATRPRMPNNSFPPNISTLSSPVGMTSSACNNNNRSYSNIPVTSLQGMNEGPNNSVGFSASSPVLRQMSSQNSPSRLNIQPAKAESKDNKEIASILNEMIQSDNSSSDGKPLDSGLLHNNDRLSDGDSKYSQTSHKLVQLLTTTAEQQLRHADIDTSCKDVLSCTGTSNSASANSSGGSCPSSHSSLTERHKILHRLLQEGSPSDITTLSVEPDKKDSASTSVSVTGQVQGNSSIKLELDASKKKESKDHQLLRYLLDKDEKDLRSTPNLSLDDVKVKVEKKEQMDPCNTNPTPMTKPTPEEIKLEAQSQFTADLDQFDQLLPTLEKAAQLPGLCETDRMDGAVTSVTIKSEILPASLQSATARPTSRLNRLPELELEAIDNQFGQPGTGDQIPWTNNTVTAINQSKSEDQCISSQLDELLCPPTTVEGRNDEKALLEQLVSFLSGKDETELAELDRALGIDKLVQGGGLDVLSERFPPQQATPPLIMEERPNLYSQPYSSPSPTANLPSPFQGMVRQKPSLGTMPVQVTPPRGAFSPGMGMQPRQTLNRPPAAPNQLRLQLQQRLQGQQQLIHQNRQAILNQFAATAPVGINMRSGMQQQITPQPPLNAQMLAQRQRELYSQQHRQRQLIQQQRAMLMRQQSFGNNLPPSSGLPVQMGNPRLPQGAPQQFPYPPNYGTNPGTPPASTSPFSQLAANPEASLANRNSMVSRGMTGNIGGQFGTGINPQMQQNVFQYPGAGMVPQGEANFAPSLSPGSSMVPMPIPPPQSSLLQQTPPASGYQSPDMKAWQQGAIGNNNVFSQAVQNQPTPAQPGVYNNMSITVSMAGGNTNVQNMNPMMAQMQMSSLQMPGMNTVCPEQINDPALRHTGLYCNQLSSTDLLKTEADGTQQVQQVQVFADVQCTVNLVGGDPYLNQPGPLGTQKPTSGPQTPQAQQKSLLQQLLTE
Test [4] is described as follows: repression of VP16-driven luciferase reporter – cell-based, luminescence, high throughput, counter-screen for SRC1 inhibitor project (AID 588824; in the data active means inhibition above about 25%). Particulars: cell-based VP16 transactivation luciferase luminescence; at 3.6 µM; hits give high values.
The nature of test [5]: StAR promoter reporter inhibitors, counter-screen for LRH-1 inverse agonist project, cell-based, luminescence, high throughput (AID 651611; in the data active means inhibition above about 28%). Particulars: StAR promoter luciferase reporter counterscreen, at 3.6 µM, hits give high values.
Test [6] deals with Nuclear receptor subfamily 5 group A member 2 (Homo sapiens) (UniProt O00482). Description: NR5A2 activity suppression in reporter cells – cell-based, luminescence, confirmation (AID 651613; in the data active means inhibition above about 42%;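 further: HEK293T cells co-transfected with LRH-1 and StAR promoter luciferase reporter; 0% = vehicle wells and 100% = parental cells lacking receptor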). Particulars: cell-based LRH-1 luciferase reporter, inverse agonism; at 3.6 µM; hits give high values.
Nuclear receptor subfamily 5 group A member 2 (Homo sapiens), sequence (O00482 whole entry, looked up): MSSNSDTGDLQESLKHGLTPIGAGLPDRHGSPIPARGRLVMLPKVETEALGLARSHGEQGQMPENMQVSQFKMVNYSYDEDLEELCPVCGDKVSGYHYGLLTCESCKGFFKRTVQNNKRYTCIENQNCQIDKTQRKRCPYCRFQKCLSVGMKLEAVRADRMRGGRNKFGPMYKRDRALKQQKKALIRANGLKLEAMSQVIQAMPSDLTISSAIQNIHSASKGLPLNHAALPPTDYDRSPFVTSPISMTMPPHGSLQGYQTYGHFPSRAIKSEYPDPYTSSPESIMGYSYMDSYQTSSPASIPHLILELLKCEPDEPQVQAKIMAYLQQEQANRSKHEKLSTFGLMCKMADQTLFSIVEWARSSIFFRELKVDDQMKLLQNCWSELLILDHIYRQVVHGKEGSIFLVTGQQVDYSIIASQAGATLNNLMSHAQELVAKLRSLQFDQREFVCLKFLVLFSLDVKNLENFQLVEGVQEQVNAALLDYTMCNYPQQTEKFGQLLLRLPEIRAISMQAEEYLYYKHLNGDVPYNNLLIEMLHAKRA
In test [7] the target is Steroidogenic factor 1 (Homo sapiens) (UniProt Q13285). Description: inverse agonism at SF1 nuclear receptor – cell-based, luminescence, high throughput, counter-screen for LRH-1 inverse agonist project (AID 651614; in the data active means inhibition above about 44%;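 further: cells cotransfected with StAR promoter reporter and SF1 expression vector; 0% = vehicle on cells with receptor and 100% = vehicle on cells lacking receptor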). As to conditions: cell-based SF1 luciferase reporter, at 3.6 µM, hits give high values.
Steroidogenic factor 1 (Homo sapiens), sequence (Q13285 whole entry, looked up, the tested form may be a part): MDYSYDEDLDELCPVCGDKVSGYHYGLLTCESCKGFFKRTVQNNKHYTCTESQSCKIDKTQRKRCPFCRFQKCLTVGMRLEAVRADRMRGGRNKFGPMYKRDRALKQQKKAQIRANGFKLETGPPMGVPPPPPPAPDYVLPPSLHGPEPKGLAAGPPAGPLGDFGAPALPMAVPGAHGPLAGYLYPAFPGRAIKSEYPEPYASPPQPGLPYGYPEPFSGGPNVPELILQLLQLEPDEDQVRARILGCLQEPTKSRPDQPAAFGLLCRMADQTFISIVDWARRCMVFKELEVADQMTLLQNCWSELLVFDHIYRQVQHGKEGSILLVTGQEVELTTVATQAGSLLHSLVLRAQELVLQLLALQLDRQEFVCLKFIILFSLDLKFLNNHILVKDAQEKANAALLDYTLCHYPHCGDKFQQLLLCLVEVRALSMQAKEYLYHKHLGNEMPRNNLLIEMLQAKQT
Test [8] is described as follows: compounds suppressing VP16-driven luciferase signal – cell-based, luminescence, high throughput, counter-screen for LRH-1 inverse agonist project (AID 651615; in the data active means inhibition above about 33%). Particulars: Gal4-VP16 luciferase reporter cells, at 3.6 µM, hits give high values.
The test system of test [9] is transactivating tegument protein VP16 (Human herpesvirus 1). Nature of the test: compounds suppressing VP16-driven luciferase signal – cell-based, luminescence, single concentration, counter-screen for SRC2 inhibitor project (AID 652007; in the data active means inhibition above about 36%). Particulars: cell-based VP16 transactivation luciferase reporter, at 8.9 µM, hits give high values.
The target in test [10] is Nuclear receptor coactivator 2 (Homo sapiens) (UniProt Q15596). Description: inhibition of GAL4-SRC2 driven luciferase expression – cell-based, luminescence, HEK293, triplicate, confirmation (AID 652008;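 active means mean inhibition above 46.5%, the solvent-only control mean plus 3 SD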;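 further: 0% = DMSO-treated cells and 100% = Gossypol at 36 µM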). As to conditions: HEK293 GAL4-SRC2 luciferase reporter, at 8.9 µM, hits give high values.

Nuclear receptor coactivator 3 (Homo sapiens), sequence (Q9Y6Q9 whole entry, looked up, the tested form may be a part): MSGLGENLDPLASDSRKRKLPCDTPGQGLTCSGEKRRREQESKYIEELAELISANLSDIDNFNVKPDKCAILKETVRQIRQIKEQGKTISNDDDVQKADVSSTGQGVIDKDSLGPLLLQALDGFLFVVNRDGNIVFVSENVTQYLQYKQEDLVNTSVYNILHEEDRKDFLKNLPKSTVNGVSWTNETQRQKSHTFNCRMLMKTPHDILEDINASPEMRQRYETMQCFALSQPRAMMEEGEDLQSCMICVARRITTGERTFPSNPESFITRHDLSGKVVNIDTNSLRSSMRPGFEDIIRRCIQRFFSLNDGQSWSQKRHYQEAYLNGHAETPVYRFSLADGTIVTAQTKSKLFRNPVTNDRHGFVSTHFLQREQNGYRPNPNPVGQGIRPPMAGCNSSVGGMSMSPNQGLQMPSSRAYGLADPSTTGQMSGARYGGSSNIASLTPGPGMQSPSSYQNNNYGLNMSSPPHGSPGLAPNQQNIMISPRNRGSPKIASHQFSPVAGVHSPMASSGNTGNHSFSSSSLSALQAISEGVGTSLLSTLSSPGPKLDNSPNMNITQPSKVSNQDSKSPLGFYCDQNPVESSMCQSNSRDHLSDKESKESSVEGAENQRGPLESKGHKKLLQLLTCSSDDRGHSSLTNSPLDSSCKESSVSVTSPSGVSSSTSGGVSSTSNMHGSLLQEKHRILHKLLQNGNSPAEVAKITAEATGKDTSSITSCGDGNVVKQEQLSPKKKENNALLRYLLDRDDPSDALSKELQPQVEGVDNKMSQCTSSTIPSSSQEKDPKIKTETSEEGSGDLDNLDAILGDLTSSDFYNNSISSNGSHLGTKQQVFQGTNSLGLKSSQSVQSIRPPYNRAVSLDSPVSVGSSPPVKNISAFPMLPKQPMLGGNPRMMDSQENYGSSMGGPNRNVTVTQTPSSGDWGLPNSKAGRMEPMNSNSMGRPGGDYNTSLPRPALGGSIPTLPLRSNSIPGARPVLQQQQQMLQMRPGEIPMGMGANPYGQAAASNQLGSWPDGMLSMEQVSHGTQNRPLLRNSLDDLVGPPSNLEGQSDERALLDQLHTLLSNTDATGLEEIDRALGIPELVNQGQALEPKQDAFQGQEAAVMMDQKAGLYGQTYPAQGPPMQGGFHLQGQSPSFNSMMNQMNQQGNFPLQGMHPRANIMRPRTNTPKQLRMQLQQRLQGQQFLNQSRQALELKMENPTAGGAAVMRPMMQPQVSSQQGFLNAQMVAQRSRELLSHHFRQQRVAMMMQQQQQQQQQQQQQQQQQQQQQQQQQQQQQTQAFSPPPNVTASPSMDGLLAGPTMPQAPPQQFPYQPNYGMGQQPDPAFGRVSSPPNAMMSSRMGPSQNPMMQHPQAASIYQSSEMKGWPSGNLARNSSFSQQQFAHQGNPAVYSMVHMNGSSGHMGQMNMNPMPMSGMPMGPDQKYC

For `O=C1NC2C(=CC(O)C(O)C2O)c2cc3c(cc21)OCO3` (configuration not stated), the inhibition in test [1] was 97.1% (active); in test [2], 96.6% (active); in test [3] it was 88.5% (active); in test [4] it was 96.3% (active); in [5] it was 94% (active); in test [6], 109% (active). The inhibition in test [7] is 96.7% (active); in test [8] it was 95.6% (active); in test [9] it was 73.8% (active); in test [10], 76.2% (active).

`C[C@]12CC[C@H](O)C[C@H]1CC[C@@H]1[C@@H]2C[C@@H](O)[C@]2(C)[C@@H](C3=CC(=O)OC3)CC[C@]12O`: the inhibition in [1] is 88.8% (active); in test [2], 65.8% (active); in [3] it was 13.8%; in [4], 65.4% (active); in [5], 94.8% (active); in [6], 107% (active). Besides, the inhibition in test [7] is 96% (active); in test [8], 77.7% (active).

Consider `COc1ccc(-n2nnnc2C(CCc2ccccc2)N2CCC(n3c(=O)[nH]c4ccccc43)CC2)cc1` (configuration not stated), for which the inhibition is 25.2% in [1]; 8.54% in test [2]; 2.43% in test [3]; 9.95% in test [4]; 48.7% (active) in test [5]; 28.1% in test [6]. The inhibition in [7] is 30.3%; in [8], 33.6% (active).

Regarding `O=c1[nH]c2ccccc2n1C1CCN(C(c2cccc3ccccc23)c2nnnn2-c2ccc3c(c2)OCCO3)CC1` (configuration not stated), the inhibition in test [1] is 33.8%; in [2] it was 12.5%; in test [3], -29.6%; in test [4] it was 10.9%; in [5] it was 57.5% (active); in test [6], 27.6%. For the same compound, the values for the inhibition in [7] and in test [8] were 44% (active) and 27.7%, respectively.

With `COc1ccc(-n2nnnc2C(c2cc3ccccc3o2)N2CCC(n3c(=O)[nH]c4ccccc43)CC2)cc1` (configuration not stated), the inhibition in test [1] was -5.69%; in test [2] it was 5.58%; in [3] it was 0.21%; in test [4] it was 6.66%; in test [5] it was 39.6% (active); in [6], 36.4%. Further, the inhibition was 45.7% (active) in test [7], 35.3% (active) in test [8], 49.7% (active) in test [9] and 22.9% in [10].

With `Cc1ccc(-c2cc(-c3ccccc3)cc(-c3ccccc3)[n+]2-c2ccccc2)cc1`, the inhibition in test [1] was 86.4% (active); in test [2] it was 89.9% (active); in test [3], 67.6% (active); in [4], 85.6% (active); in test [5], 83.6% (active); in test [6] it was 110% (active). The inhibition in test [7] was 91.4% (active); in test [8], 95.2% (active); in [9], 70% (active); in test [10], 61.8% (active).

In the case of `CC(=O)OC1(C)CC(C)C(=O)C(C(O)CC2CC(=O)NC(=O)C2)C1` (configuration not stated), the inhibition is 98% (active) in [1]; 96.7% (active) in test [2]; 93.5% (active) in [3]; 95.6% (active) in [4]; 94.8% (active) in test [5]; 110% (active) in test [6]. For the same compound, the inhibition in test [7] is 97.5% (active); in test [8] it was 95.8% (active); in test [9], 80.1% (active); in test [10], 71.5% (active).

For the compound `Nc1ncnc2c1ccn2[C@@H]1O[C@H](CO)[C@@H](O)[C@H]1O`, the inhibition in test [1] was 93.6% (active); in [2] it was 89.5% (active); in test [3] it was 53.4% (active); in [4], 86.8% (active); in [5], 90.9% (active); in test [6], 107% (active). For the same compound, the inhibition in [7] is 94.2% (active); in test [8] it was 93.6% (active); in test [9] it was 55.5% (active); in [10] it was 58.3% (active).

Consider `CN(C)c1ccc(/C=C/C=C/c2sc3ccccc3[n+]2C)cc1`, for which the inhibition is 22.8% in test [1]; 38.5% (active) in test [2]; 27.4% in [3]; 30.4% (active) in test [4]; 35.2% (active) in [5]; 54.1% (active) in test [6]. Also, the inhibition in [7] was 63% (active); in test [8] it was 56.9% (active).

As to `COC(=O)C12OCC34C(CC5C(C)=C(O)C(=O)CC5(C)C3C(O)C1O)OC(=O)C(OC(=O)/C=C(\C)C(C)C)C24` (configuration not stated), the inhibition in [1] was 99% (active); in test [2] it was 97.6% (active); in test [3], 98.1% (active); in test [4] it was 97.7% (active); in test [5], 96.7% (active); in test [6] it was 110% (active). For the same compound, the figures for the inhibition in [7] and in test [8] were 98.9% (active) and 97.9% (active), respectively.

As to `CN1CCN(c2ccc([N+](=O)[O-])c3no[n+]([O-])c23)CC1`, the inhibition in test [1] is 98.6% (active); in test [2] it was 96.4% (active); in test [3], 93.7% (active); in test [4], 96% (active); in test [5], 97% (active); in [6], 111% (active). The figures for the inhibition in test [7] and in test [8] were 98.9% (active) and 97.9% (active), respectively.

Turning to `N#CC1c2ccccc2-n2nncc2CN1Cc1cc(Cl)cc(Cl)c1` (configuration not stated), the inhibition in test [1] was 92.8% (active); in test [2], 84.7% (active); in [3], 79.7% (active); in [4], 90.4% (active); in test [5], 90.5% (active); in [6], 106% (active). The inhibition in [7] is 94.1% (active); in test [8] it was 94.3% (active); in test [9], 82.2% (active); in test [10], 84.5% (active).

For the compound `CC[n+]1c(-c2ccccc2)c2cc(N)ccc2c2ccc(N)cc21`, the inhibition in test [1] is -43.8%; in test [2] it was 52.4% (active); in test [3], 40.9%; in test [4], 41.4% (active); in test [5], 68.7% (active); in test [6], 92.5% (active). Besides, the values for the inhibition in [7] and in [8] were 77.7% (active) and 84.8% (active), respectively.

Regarding `CC[C@@]1(O)C(=O)OCc2c1cc1n(c2=O)Cc2cc3c(NC(=O)CN)cccc3nc2-1`, the inhibition in test [1] is 61.8% (active); in test [2] it was 9.37%; in [3] it was 55.3% (active); in test [4], -2.11%; in test [5] it was 42.7% (active); in test [6], 70% (active). Moreover, the results for the inhibition in test [7] and in [8] were 59.3% (active) and 9.93%, respectively.

Take `C=CCn1c(O)c(C(C)=NCc2cc(OC)cc(OC)c2)c(=O)[nH]c1=O`: the inhibition in test [1] was 49.6% (active); in test [2] it was 28.2%; in test [3] it was 43%; in [4] it was 24.5%; in [5], 42.4% (active); in test [6], 66.4% (active). Besides, the inhibition in [7] is 57.7% (active); in [8] it was 43.6% (active).

The values above are taken from PubChem BioAssay.
